# Measurements published in PubChem BioAssay (EPA / NIEHS).
# Where “and” joins values, the source holds several entries; their conditions need not be identical. Equal entries are not always repeated. Records with an inconclusive call do not appear. Some structures have more than one record in an assay (separate samples or runs), and their calls can disagree. Calls of active or inactive are those of the source. The calls were made as follows, unless noted: active = hit-call score of the fitted dose curve at least 0.9, where 1 is the maximum; inconclusive = response in the unintended direction; inactive = score below 0.9.
# Key:
# [1] = BSK_4H_Eotaxin3: BioMAP Diversity Plus: 4H Assay for Eotaxin 3 Biomarker Activity (AID 2283000; active = hit-call score of the fitted dose curve at least 0.9, where 1 is the maximum; inactive = score below 0.9;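 as to outcome: CCL26 protein level quantified by ELISA in parallel with SRB cytotoxicity check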); conditions: primary human endothelial cells (HUVEC); actives raise or lower the signal
# Summary of the method: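 HUVEC, 24 h post-dose, ELISA for Eotaxin-3/CCL26. Gain or loss of signal fitted bidirectionally vs DMSO baseline.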
# [2] = target: human Peroxisome Proliferator-activated Receptor alpha (PPARa), PPARA (gene 5465) (UniProt Q07869); assay: ATG_PPARa_TRANS: Attagene TRANS-FACTORIAL HepG2 Assay for human Peroxisome Proliferator-activated Receptor alpha (PPARa) (AID 2283001);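 as to AC50: potency for gain of reporter signal over DMSO so agonist or activator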
# Summary of the method: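 HepG2, transient MRTU transfection, 24 h treatment. RT-PCR → FAM labelling → capillary electrophoresis. Fit vs DMSO, positive direction.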
# [3] = target: Peroxisome proliferator-activated receptor gamma (Homo sapiens) (UniProt P37231); assay: ATG_PPARg_TRANS: Attagene TRANS-FACTORIAL HepG2 Assay for human Peroxisome Proliferator-activated Receptor-gamma (PPARg) (AID 2283007)
# Summary of the method: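 Liver-derived HepG2 cells expressing an exogenous NR-Gal4 chimera alongside GAL4-UAS reporter genes; 24 h exposure. Fluorescence of reporter RT-PCR products, separated by capillary electrophoresis, gives mRNA induction relative to DMSO.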
# [4] = target: Nuclear receptor subfamily 1 group I member 2 (Homo sapiens) (UniProt O75469); assay: ATG_PXR_TRANS: Attagene TRANS-FACTORIAL HepG2 Assay for human Pregnane X Receptor (PXR) (AID 2283008)
# Summary of the method: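 Transient HepG2 transfectants carrying multiplexed reporter transcription units; PXR activity read through a Gal4 chimera. 24 h exposure. RT-PCR/CE fluorescence; upward curve fit referenced to DMSO.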
# [5] = target: Retinoic acid receptor RXR-alpha (Homo sapiens) (UniProt P19793); assay: ATG_RXRa_TRANS: Attagene TRANS-FACTORIAL HepG2 Assay for human Retinoid X Receptor alpha (RXRa) (AID 2283012)
# Summary of the method: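 Measures exogenous chimeric NR-GAL4 activity in transfected HepG2 liver cells after 24 h of dosing. Induced reporter mRNA was detected by RT-PCR with capillary electrophoresis, and gain of signal was analysed against DMSO.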
# [6] = target: human Retinoid X Receptor beta (RXRb), RXRB (gene 6257) (UniProt P28702); assay: ATG_RXRb_TRANS: Attagene TRANS-FACTORIAL HepG2 Assay for human Retinoid X Receptor beta (RXRb) (AID 2283013)
# Summary of the method: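 Chimeric receptor-Gal4 activity was assessed in transiently transfected human HepG2 cells after 24 h exposure. Transcripts from GAL4-UAS reporters were quantified by fluorescent RT-PCR and capillary electrophoresis, with DMSO as negative control and baseline.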
# [7] = read-out: E-selectin (Homo sapiens) (UniProt P16581); assay: BSK_3C_Eselectin: BioMAP Diversity Plus: 3C Assay for Eselectin Biomarker Activity (AID 2283015; active = hit-call score of the fitted dose curve at least 0.9, where 1 is the maximum; inactive = score below 0.9;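 as to outcome: cell surface E-selectin protein quantified by ELISA 24 h after dosing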); conditions: primary human endothelial cells (HUVEC); actives raise or lower the signal
# Summary of the method: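 Primary human umbilical vein endothelial cells (3C system) were dosed with chemical and cell-surface E-selectin measured by ELISA 24 h later. Bidirectional curve fitting used DMSO as negative control and baseline.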
# [8] = read-out: Interleukin-1 alpha (IL1a), IL1A (gene 3552); assay: BSK_BE3C_IL1a: BioMAP Diversity Plus: BE3C Assay for Interleukin-1 alpha (IL1a) Biomarker Activity (AID 2283016; active = hit-call score of the fitted dose curve at least 0.9, where 1 is the maximum; inactive = score below 0.9); conditions: primary human bronchial epithelial cells; actives raise or lower the signal
# Summary of the method: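 Signal from IL-1a ELISA, taken 24 h after chemical dosing of human bronchial epithelial cells, is compared with DMSO as baseline using bidirectional curve fitting.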
# [9] = read-out: Monocyte Chemoattractant Protein-1 (MCP1), CCL2 (gene 6347); assay: BSK_3C_MCP1: BioMAP Diversity Plus: 3C Assay for Monocyte Chemoattractant Protein-1 (MCP1) Biomarker Activity (AID 2283017; active = hit-call score of the fitted dose curve at least 0.9, where 1 is the maximum; inactive = score below 0.9); conditions: primary human endothelial cells (HUVEC); actives raise or lower the signal
# Summary of the method: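 Primary human umbilical vein endothelial cells (3C system) were exposed to test chemical for 24 h, after which MCP-1 was quantified by ELISA. Activity was fitted bidirectionally against DMSO as negative control and baseline.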
# [10] = read-out: Monocyte Chemoattractant Protein-1 (MCP1), CCL2 (gene 6347); assay: BSK_4H_MCP1: BioMAP Diversity Plus: 4H Assay for Monocyte Chemoattractant Protein-1 (MCP1) Biomarker Activity (AID 2283018; active = hit-call score of the fitted dose curve at least 0.9, where 1 is the maximum; inactive = score below 0.9); conditions: primary human endothelial cells (HUVEC); actives raise or lower the signal
# Summary of the method: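 Endothelial cells from umbilical vein were treated with test chemical, then after 24 h MCP-1 levels were quantified by ELISA; endpoint values came from bidirectional fitting with DMSO as baseline of activity.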
# [11] = read-out: Human Leukocyte Antigen - DR isotype (HLADR), HLA-DRA (gene 3122); assay: BSK_3C_HLADR: BioMAP Diversity Plus: 3C Assay for Human Leukocyte Antigen - DR isotype (HLADR) Biomarker Activity (AID 2283019; active = hit-call score of the fitted dose curve at least 0.9, where 1 is the maximum; inactive = score below 0.9;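 as to outcome: ELISA of cell-surface HLA-DR on HUVEC 24 h after dosing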); conditions: primary human endothelial cells (HUVEC); actives raise or lower the signal
# Summary of the method: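 Primary human umbilical vein endothelial cells (3C system) were dosed with compound and cell-surface HLA-DR was quantified by ELISA at 24 h. Activity was fitted bidirectionally against DMSO as negative control and baseline.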
# [12] = read-out: Intercellular Adhesion Molecule 1 (ICAM1), ICAM1 (gene 3383); assay: BSK_3C_ICAM1: BioMAP Diversity Plus: 3C Assay for Intercellular Adhesion Molecule 1 (ICAM1) Biomarker Activity (AID 2283003; active = hit-call score of the fitted dose curve at least 0.9, where 1 is the maximum; inactive = score below 0.9); conditions: primary human endothelial cells (HUVEC); actives raise or lower the signal
# Summary of the method: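 Chemicals are dosed onto primary human umbilical vein endothelium (3C system). After 24 h, ICAM-1 is measured by ELISA, and responses are fitted bidirectionally relative to DMSO.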
# [13] = target: human Retinoic Acid Receptor beta (RARb), RARB (gene 5915) (UniProt P10826); assay: ATG_RARb_TRANS: Attagene TRANS-FACTORIAL HepG2 Assay for human Retinoic Acid Receptor beta (AID 2283004)
# Summary of the method: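 HepG2 cells transiently transfected with multiplexed GAL4-UAS reporter units expressing chimeric NR–Gal4 fusions; 24 h compound exposure. Reporter mRNA quantified by RT-PCR, 6-FAM labelling, HpaI digestion and capillary electrophoresis; gain-of-signal fitted against DMSO baseline.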
# [14] = target: Retinoic acid receptor alpha (Homo sapiens) (UniProt P10276); assay: ATG_RARa_TRANS: Attagene TRANS-FACTORIAL HepG2 Assay for human Retinoic Acid Receptor alpha (RARa) (AID 2283005)
# Summary of the method: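 HepG2 transiently transfected with multiplex GAL4-UAS reporter units including a human RARa–GAL4 chimera; 24 h compound exposure. Reporter mRNA quantified by RT-PCR, 6-FAM labeling and capillary electrophoresis; gain of signal versus DMSO.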
# [15] = target: human Retinoic Acid Receptor gamma (RARg), RARG (gene 5916) (UniProt P13631); assay: ATG_RARg_TRANS: Attagene TRANS-FACTORIAL HepG2 Assay for human Retinoic Acid Receptor gamma (RARg) (AID 2283009)
# Summary of the method: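 TRANS format measured activity of exogenous NR-GAL4 fusion (RARg) in transfected HepG2 liver cells after 24 h dosing. Induced reporter RNA was detected by RT-PCR/capillary electrophoresis fluorescence, analysed in the positive direction against DMSO.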
# [16] = target: human RAR-related Orphan Receptor beta (RORb), RORB (gene 6096) (UniProt Q92753); assay: ATG_RORb_TRANS: Attagene TRANS-FACTORIAL HepG2 Assay for human RAR-related Orphan Receptor beta (RORb) (AID 2283010)
# Summary of the method: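 Transfect HepG2 with multiple GAL4-UAS reporter transcription units; dose chemicals for 24 h; isolate RNA, reverse-transcribe and PCR-amplify reporter sequences; label, digest and resolve fragments by capillary electrophoresis; fit increases relative to DMSO.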
# [17] = target: human RAR-related Orphan Receptor gamma (RORg), RORC (gene 6097) (UniProt P51449); assay: ATG_RORg_TRANS: Attagene TRANS-FACTORIAL HepG2 Assay for human RAR-related Orphan Receptor gamma (RORg) (AID 2283011)
# Summary of the method: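 Readout: reporter transcript induction (RT-PCR, fluorescent primer extension, capillary electrophoresis) after 24 h compound exposure of transiently transfected HepG2 cells carrying a RORg-Gal4 chimera and GAL4-UAS reporters; DMSO served as baseline, with increasing signal fitted.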
# [18] = target: human Peroxisome Proliferator-activated Receptor delta (PPARd), PPARD (gene 5467) (UniProt Q03181); assay: ATG_PPARd_TRANS: Attagene TRANS-FACTORIAL HepG2 Assay for human Peroxisome Proliferator-activated Receptor delta (PPARd) (AID 2283002)
# Summary of the method: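 HepG2 cells transiently transfected with GAL4-UAS multiplexed reporter units driven by exogenous chimeric NR-GAL4 proteins; 24 h compound exposure. Reporter mRNA measured by RT-PCR, 6-FAM primer extension, HpaI digestion and capillary electrophoresis; gain of signal fitted relative to DMSO.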
# [19] = target: human Thyroid Receptor alpha (THRa1), THRA (gene 7067) (UniProt P10827); assay: ATG_THRa1_TRANS: Attagene TRANS-FACTORIAL HepG2 Assay for human Thyroid Receptor alpha (THRa1) (AID 2283014)
# Summary of the method: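 HepG2 cells transiently transfected with multiplexed GAL4-UAS reporter units for exogenous chimeric THRa1-Gal4; reporter mRNA measured 24 h after dosing by RT-PCR, 6-FAM labelling, HpaI digestion and capillary electrophoresis. Gain-of-signal fitted versus DMSO baseline.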
# Sequence of E-selectin (Homo sapiens) (P16581 whole entry, looked up): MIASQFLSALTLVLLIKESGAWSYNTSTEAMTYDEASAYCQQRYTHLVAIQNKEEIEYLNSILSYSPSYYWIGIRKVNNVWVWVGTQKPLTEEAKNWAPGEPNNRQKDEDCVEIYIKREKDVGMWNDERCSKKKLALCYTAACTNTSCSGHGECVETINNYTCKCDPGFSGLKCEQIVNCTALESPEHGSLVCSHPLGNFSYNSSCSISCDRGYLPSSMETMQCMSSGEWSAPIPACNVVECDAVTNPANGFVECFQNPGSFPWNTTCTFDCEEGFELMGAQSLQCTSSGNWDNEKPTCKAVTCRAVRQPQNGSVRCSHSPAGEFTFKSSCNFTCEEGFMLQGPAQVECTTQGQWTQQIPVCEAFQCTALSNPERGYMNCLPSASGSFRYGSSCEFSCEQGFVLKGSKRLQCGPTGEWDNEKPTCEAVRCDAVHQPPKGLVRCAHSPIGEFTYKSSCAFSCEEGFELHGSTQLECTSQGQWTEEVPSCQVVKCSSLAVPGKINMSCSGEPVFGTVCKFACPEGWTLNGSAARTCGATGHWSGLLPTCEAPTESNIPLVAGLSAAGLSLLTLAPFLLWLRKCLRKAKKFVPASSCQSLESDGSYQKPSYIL
# Sequence of human Peroxisome Proliferator-activated Receptor delta (PPARd), PPARD (gene 5467) (Q03181 whole entry, looked up, the tested form may be a part): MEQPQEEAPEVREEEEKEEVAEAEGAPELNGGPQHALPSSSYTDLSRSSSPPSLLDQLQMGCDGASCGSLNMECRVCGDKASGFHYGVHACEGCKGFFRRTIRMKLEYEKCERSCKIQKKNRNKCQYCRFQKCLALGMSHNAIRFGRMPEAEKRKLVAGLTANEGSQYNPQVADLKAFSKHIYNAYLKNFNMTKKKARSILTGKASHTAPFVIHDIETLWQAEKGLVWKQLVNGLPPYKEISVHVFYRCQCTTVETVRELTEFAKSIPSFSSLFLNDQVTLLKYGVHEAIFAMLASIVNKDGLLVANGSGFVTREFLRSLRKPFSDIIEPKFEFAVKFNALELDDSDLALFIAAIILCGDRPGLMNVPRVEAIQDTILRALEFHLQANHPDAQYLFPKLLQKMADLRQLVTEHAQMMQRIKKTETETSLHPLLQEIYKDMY
# Sequence of human RAR-related Orphan Receptor gamma (RORg), RORC (gene 6097) (P51449 whole entry, looked up, the tested form may be a part): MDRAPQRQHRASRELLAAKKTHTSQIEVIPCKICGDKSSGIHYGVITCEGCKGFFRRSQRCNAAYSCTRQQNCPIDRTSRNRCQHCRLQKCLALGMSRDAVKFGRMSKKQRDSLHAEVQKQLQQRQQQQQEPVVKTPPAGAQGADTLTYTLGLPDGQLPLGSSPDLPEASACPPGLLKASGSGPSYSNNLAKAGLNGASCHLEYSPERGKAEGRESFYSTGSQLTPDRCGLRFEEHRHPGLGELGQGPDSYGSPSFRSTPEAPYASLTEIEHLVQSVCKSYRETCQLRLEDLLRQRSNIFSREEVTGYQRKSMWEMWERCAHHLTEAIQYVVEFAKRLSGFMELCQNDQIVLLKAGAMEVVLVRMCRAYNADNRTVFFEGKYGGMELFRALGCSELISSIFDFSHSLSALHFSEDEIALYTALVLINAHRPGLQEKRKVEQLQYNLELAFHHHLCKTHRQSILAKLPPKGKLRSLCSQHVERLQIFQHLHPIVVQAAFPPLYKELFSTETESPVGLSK
# Sequence of Retinoic acid receptor RXR-alpha (Homo sapiens) (P19793 whole entry, looked up, the tested form may be a part): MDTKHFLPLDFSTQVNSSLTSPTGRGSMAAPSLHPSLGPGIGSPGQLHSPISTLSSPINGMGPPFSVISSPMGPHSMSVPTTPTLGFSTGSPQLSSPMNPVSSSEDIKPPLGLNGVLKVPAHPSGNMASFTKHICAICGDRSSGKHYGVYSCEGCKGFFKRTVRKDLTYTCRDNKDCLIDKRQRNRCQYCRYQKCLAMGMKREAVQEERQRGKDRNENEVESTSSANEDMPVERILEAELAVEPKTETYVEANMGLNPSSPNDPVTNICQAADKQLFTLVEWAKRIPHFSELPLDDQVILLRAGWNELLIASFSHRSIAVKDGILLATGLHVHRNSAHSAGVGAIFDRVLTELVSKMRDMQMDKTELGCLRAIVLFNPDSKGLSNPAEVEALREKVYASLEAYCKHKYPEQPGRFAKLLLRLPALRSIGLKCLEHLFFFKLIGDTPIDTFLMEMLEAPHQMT
# Sequence of Retinoic acid receptor alpha (Homo sapiens) (P10276 whole entry, looked up, the tested form may be a part): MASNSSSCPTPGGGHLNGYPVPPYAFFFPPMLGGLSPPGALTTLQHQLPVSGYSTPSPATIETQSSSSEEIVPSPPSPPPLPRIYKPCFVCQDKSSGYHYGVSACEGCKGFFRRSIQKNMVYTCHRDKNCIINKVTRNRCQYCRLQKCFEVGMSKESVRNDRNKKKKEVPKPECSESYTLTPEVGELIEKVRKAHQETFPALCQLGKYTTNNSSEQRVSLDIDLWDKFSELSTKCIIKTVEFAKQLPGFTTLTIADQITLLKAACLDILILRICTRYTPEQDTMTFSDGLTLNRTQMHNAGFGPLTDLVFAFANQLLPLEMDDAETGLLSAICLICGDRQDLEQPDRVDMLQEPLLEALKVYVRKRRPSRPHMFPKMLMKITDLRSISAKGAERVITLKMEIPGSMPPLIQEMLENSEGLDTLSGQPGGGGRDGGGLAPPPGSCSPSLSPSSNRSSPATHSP
# Sequence of human Retinoic Acid Receptor beta (RARb), RARB (gene 5915) (P10826 whole entry, looked up, the tested form may be a part): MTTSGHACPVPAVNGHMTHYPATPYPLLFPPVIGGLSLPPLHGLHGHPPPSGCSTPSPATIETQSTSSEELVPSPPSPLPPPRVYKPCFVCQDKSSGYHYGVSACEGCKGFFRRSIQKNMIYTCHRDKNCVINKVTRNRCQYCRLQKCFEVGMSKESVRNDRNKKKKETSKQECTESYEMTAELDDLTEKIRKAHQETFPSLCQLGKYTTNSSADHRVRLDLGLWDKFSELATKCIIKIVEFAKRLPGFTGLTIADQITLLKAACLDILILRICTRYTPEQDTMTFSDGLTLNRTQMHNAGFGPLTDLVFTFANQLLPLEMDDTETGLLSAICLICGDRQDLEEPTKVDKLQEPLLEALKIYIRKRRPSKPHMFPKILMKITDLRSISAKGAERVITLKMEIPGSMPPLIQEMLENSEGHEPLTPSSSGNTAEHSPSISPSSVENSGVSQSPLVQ
# Sequence of human Peroxisome Proliferator-activated Receptor alpha (PPARa), PPARA (gene 5465) (Q07869 whole entry, looked up): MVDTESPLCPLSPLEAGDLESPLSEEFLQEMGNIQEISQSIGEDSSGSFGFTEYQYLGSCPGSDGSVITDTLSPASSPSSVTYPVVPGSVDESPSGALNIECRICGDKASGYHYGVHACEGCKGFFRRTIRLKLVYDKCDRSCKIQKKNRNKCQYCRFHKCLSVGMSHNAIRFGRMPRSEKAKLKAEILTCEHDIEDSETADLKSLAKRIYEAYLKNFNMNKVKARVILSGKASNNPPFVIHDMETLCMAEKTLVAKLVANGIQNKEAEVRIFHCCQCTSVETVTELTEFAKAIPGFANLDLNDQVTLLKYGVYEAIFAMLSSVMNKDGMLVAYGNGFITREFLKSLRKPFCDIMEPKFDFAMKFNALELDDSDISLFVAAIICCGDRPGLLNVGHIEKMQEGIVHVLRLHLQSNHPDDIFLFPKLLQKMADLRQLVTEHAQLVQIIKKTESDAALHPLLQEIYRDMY
# Sequence of Peroxisome proliferator-activated receptor gamma (Homo sapiens) (P37231 whole entry, looked up, the tested form may be a part): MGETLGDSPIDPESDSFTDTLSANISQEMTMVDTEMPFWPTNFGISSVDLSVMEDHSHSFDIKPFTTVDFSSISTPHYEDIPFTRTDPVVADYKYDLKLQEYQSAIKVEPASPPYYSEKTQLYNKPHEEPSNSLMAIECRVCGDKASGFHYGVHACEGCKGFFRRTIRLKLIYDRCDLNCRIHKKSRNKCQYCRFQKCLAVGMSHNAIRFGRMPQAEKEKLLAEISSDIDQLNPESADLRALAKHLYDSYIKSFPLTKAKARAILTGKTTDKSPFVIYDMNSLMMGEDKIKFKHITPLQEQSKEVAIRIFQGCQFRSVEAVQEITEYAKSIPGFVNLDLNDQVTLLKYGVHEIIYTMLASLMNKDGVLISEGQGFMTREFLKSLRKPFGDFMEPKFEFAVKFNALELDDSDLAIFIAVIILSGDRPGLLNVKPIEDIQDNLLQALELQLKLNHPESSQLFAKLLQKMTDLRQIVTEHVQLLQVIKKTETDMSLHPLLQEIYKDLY
# Sequence of human RAR-related Orphan Receptor beta (RORb), RORB (gene 6096) (Q92753 whole entry, looked up, the tested form may be a part): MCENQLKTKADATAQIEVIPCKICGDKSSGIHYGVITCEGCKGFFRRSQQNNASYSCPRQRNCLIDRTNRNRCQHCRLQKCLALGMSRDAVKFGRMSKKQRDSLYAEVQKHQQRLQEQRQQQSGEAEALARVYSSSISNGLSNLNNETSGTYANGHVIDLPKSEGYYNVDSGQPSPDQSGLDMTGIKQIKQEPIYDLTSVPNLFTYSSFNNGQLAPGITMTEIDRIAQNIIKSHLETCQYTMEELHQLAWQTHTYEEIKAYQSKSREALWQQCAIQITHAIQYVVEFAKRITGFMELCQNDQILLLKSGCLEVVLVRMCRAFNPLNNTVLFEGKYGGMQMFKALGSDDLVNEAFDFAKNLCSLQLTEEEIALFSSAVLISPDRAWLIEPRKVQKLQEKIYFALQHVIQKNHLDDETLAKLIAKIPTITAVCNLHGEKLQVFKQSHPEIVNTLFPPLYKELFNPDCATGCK
# Sequence of human Retinoid X Receptor beta (RXRb), RXRB (gene 6257) (P28702 whole entry, looked up, the tested form may be a part): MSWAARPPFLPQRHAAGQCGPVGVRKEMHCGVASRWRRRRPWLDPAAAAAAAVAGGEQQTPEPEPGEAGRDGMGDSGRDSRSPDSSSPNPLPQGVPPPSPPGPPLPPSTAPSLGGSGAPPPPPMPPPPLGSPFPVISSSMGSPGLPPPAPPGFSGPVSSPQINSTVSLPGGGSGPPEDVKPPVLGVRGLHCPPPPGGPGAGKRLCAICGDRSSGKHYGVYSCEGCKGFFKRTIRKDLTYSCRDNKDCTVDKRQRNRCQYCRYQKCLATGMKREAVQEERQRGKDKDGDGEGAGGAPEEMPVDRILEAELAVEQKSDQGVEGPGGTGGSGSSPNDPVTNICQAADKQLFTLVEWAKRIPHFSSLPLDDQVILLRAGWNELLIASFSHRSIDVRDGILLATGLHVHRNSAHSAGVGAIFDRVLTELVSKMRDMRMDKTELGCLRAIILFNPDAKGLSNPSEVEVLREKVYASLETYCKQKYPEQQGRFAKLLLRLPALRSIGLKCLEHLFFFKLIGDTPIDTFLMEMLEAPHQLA
compound,measurement,setting,value
CCCCCC1=CCCC1=O,outcome,[1],inactive
same,outcome,[2],inactive
same,AC50,[3],35.4 µM (active)
same,AC50,[4],11.4 µM (active)
same,outcome,[5],inactive
same,outcome,[6],inactive
same,outcome,[7],inactive
same,outcome,[8],inactive
same,outcome,[9],inactive
same,outcome,[10],inactive
same,AC50,[11],20 µM (active)
O=C(O)c1ccc2c(c1)C(=O)OC2=O,outcome,[2],inactive
Nc1ccc(C(=O)O)cc1,outcome,[1],inactive
same,outcome,[12],inactive
same,outcome,[13],inactive
same,outcome,[14],inactive
same,outcome,[15],inactive
same,outcome,[16],inactive
same,outcome,[17],inactive
same,outcome,[7],inactive
same,outcome,[8],inactive
same,outcome,[9],inactive
same,outcome,[11],inactive
CC(=O)OC1CCCCC1C(C)(C)C (stereo not given),outcome,[2],inactive
same,outcome,[18],inactive
same,outcome,[14],inactive
same,outcome,[3],inactive
same,outcome,[4],inactive
same,outcome,[15],inactive
same,outcome,[16],inactive
same,outcome,[17],inactive
same,outcome,[5],inactive
same,AC50,[6],58.9 µM (active)
c1ccc(Nc2cccc3ccccc23)cc1,AC50,[1],32.8 µM (active) and 18 µM (active)
same,AC50,[2],9.04 µM (active)
same,AC50,[3],18.3 µM (active)
same,AC50,[4],12.6 µM (active)
same,AC50,[5],43.4 µM (active)
same,AC50,[6],11.9 µM (active)
same,outcome,[19],inactive
same,AC50,[7],31.5 µM (active) and 31.6 µM (active)
same,AC50,[8],23.8 µM (active) and 28.6 µM (active)
same,AC50,[9],33.1 µM (active) and 33.6 µM (active)
same,AC50,[11],38.7 µM (active) and 29.6 µM (active)
COC(OC)(C(=O)c1ccccc1)c1ccccc1,outcome,[1],inactive
same,outcome,[18],inactive
same,outcome,[12],inactive
same,outcome,[3],inactive
same,AC50,[4],0.52 µM (active)
same,outcome,[15],inactive
same,outcome,[5],inactive
same,outcome,[6],inactive
same,outcome,[7],inactive
same,outcome,[8],inactive
same,outcome,[9],inactive
same,outcome,[11],inactive
C=CC(=O)OCCCCCCOC(=O)C=C,AC50,[1],12.4 µM (active)
same,outcome,[2],inactive
same,AC50,[3],6.09 µM (active)
same,outcome,[5],inactive
same,outcome,[6],inactive
same,outcome,[19],inactive
same,AC50,[7],6.59 µM (active)
same,AC50,[8],10 µM (active)
same,AC50,[9],20 µM (active)
same,AC50,[11],4.69 µM (active)
CC=CC(=O)OCC(C)C,outcome,[2],inactive
same,outcome,[18],inactive
same,outcome,[13],inactive
same,outcome,[14],inactive
same,outcome,[3],inactive
same,outcome,[15],inactive
same,outcome,[16],inactive
same,outcome,[5],inactive
CC(C)C(=O)OCCc1ccccc1,outcome,[1],inactive
same,outcome,[18],inactive
same,outcome,[12],inactive
same,outcome,[13],inactive
same,outcome,[15],inactive
same,outcome,[16],inactive
same,outcome,[17],inactive
same,outcome,[7],inactive
same,outcome,[8],inactive
same,outcome,[9],inactive
same,outcome,[11],inactive
C[N+](C)(C)CCCNS(=O)(=O)C(F)(F)C(F)(F)C(F)(F)C(F)(F)C(F)(F)C(F)(F)C(F)(F)C(F)(F)F,AC50,[1],39 µM (active) and 45.1 µM (active)
same,outcome,[2],inactive
same,outcome,[3],inactive
same,outcome,[4],inactive
same,outcome,[15],inactive
same,outcome,[5],inactive
same,outcome,[7],inactive
same,AC50,[8],14.3 µM (active)
same,outcome,[8],inactive
same,AC50,[9],30 µM (active)
same,outcome,[9],inactive
same,outcome,[11],inactive
CC1(C)CCC[C@]2(C)[C@H]3CC(=O)O[C@]3(C)CC[C@@H]12,outcome,[2],inactive
same,outcome,[18],inactive
same,outcome,[14],inactive
same,outcome,[3],inactive
same,AC50,[4],6.22 µM (active)
same,outcome,[15],inactive
same,outcome,[5],inactive
same,outcome,[6],inactive
